The panel holds about 83,000 compounds, 20% with a hit somewhere; the sample as a whole holds those more often.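 Cell lines were cultured in 96-well plates, exposed to a single compound concentration, and assessed for percent growth 48 hours later.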 A number with no mark means an inactive call. How the source made its calls: active means growth percent below 10; inactive means the rest.
test system: SK-OV-3 ovarian; experiment: NCI-60 one-dose screen, 48 h (100 = growth as untreated, 0 = no growth, -100 = all killed); details: 10 µM

Row | SMILES | growth [%]
1 | CC(=O)OC(OC(C)=O)C1CCCO1 (stereo not drawn) | 105
2 | O=C(O)c1ccnc(Br)c1 | 101
3 | c1ccc2c(N3CCCCC3)ncnc2c1 | 94
4 | COc1ccccc1N=Nc1c(O)ccc2cc(S(=O)(=O)O)ccc12 | 88.8
5 | N#Cc1c(N)sc(=S)c2c1CCCC2 | 103
6 | O=C(CCl)N1CCN(C/C=C/c2ccccc2)CC1 | 99.7
7 | C#CCSc1nnnn1-c1ccc(Br)c(C)c1 | 105
8 | C=CC[N+](C)(C)C | 108
9 | Nc1ccc(N)c([N+](=O)[O-])c1 | 113
10 | O=C(Nc1cc(-c2ccccc2)[nH]n1)c1ccc(Cl)cc1 | 62.7
11 | CC(C)C(C#N)(C(C)C)C(C)C | 109
12 | CCOC(=O)C(CCC(C)C)C(=O)OCC | 106
13 | C=CCNC(=O)c1ccc(OC)cc1 | 116
14 | S=c1[nH]ccn1-c1ccccc1Cl | 111
15 | NC(=S)N/N=C/c1ccc(N)cc1 | 100
16 | CCCCC(O)c1ccccc1 (stereo not drawn) | 95.4
17 | CCOc1ccc(Br)cc1/C=N\N=C\c1cc(Br)ccc1OCC | 117
18 | O=C1Cc2ccccc2C(=O)O1 | 114
19 | CC(C)CCOC(=O)c1ccccc1 | 104
20 | COC(=O)c1ccc(C(C)C)cc1 | 83.4
21 | COc1cccc(/C=N/NC(=S)NC2CC3CCC2C3)c1O (stereo not drawn) | 46.2
22 | CCOC(=O)C1OC1c1ccccc1 (stereo not drawn) | 99
23 | C/C(=C\c1cc(Cl)ccc1OCC(=O)O)[N+](=O)[O-] | 97.7
